Measurements: the supplement of paper PMC10849652
The full data set covers some 7,900 targets. This sample favours those with a hit. About 0.6% of all pairs of compound and target were hits. Values without a mark were called inactive.

Key:
Test in all cases: log2 fold change, soluble protein after heating vs DMSO (PISA); higher = thermal stabilisation; K562 cells, 10 uM, 30 min; active = over 0.2 and 3.5 SD of the protein, either way, in both replicates (recomputed)
bafetinib = compound: Cc1ccc(NC(=O)c2ccc(CN3CC[C@H](N(C)C)C3)c(C(F)(F)F)c2)cc1Nc1nccc(-c2cncnc2)n1 [bafetinib]
How it was run: (§1)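 Soluble protein was quantified by TMTpro 16plex LC-MS/MS after channel sums were equalised. It was obtained as the supernatant after 21,000xg for 90 min from pooled aliquots of K562 cells (2×10^6 cells/mL, 10 μM compound, 30 min) heated for 3 min across 48°C-58°C and extracted in PBS with 0.5% NP-40 at 4°C. Thermal stability values are relative to control samples and come from duplicates. They are given as log2 fold changes.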

[1] = compound: Cc1cccc(CC(=O)N2CCc3c2ccc(-c2cn(C)c4ncnc(N)c24)c3F)n1
How it was run: as §1

nilotinib = compound: Cc1cn(-c2cc(NC(=O)c3ccc(C)c(Nc4nccc(-c5cccnc5)n4)c3)cc(C(F)(F)F)c2)cn1 [nilotinib]
How it was run: as §1

[2] = compound: Cc1nc(Nc2n[nH]c3c2CN(C(=O)N[C@H](CN(C)C)c2ccccc2)C3(C)C)c2sccc2n1
How it was run: as §1

dasatinib = compound: Cc1nc(Nc2ncc(C(=O)Nc3c(C)cccc3Cl)s2)cc(N2CCN(CCO)CC2)n1 [dasatinib]
How it was run: as §1

[3] = compound: Cc1ncc(-c2ccnc(Nc3ccc(S(C)(=O)=O)cc3)n2)n1C(C)C
How it was run: as §1

[4] = compound: Cn1cc(-c2ccc3c(c2)CCN3C(=O)Cc2cccc(C(F)(F)F)c2)c2c(N)ncnc21
How it was run: as §1

[5] = compound: Cn1cc(-c2ccc3nnc(C(F)(F)c4ccc5ncccc5c4)n3n2)cn1
How it was run: as §1

tipifarnib = compound: Cn1cncc1[C@@](N)(c1ccc(Cl)cc1)c1ccc2c(c1)c(-c1cccc(Cl)c1)cc(=O)n2C [tipifarnib]
How it was run: as §1

mubritinib = compound: FC(F)(F)c1ccc(/C=C/c2nc(COc3ccc(CCCCn4ccnn4)cc3)co2)cc1 [mubritinib]
How it was run: as §1

[6] = compound: NC(=O)Nc1cc(-c2cccc(F)c2)sc1C(=O)N[C@H]1CCCNC1
How it was run: as §1

[7] = compound: NC(=O)c1cnc(N[C@@H]2CCCC[C@@H]2N)nc1Nc1cccc(-n2nccn2)c1
How it was run: as §1

[8] = compound: NC1(c2ccc(-c3nc4ccn5c(=O)[nH]nc5c4cc3-c3ccccc3)cc2)CCC1
How it was run: as §1

[9] = compound: NCC(=O)Nc1ccc(-n2nc(C(F)(F)F)cc2-c2ccc3c(ccc4ccccc43)c2)cc1
How it was run: as §1

entinostat = compound: Nc1ccccc1NC(=O)c1ccc(CNC(=O)OCc2cccnc2)cc1 [entinostat]
How it was run: as §1

vorinostat = compound: O=C(CCCCCCC(=O)Nc1ccccc1)NO [vorinostat]
How it was run: as §1

citarinostat = compound: O=C(CCCCCCNC(=O)c1cnc(N(c2ccccc2)c2ccccc2Cl)nc1)NO [citarinostat]
How it was run: as §1

silmitasertib = compound: O=C(O)c1ccc2c(c1)nc(Nc1cccc(Cl)c1)c1ccncc12 [silmitasertib]
How it was run: as §1

[10] = compound: O=C1NC(=O)C(c2cnc3ccccn23)=C1c1cn2c3c(cc(F)cc13)CN(C(=O)N1CCCCC1)CC2
How it was run: as §1

[11] = compound: c1cc(OCCN2CCCCC2)cc(-c2n[nH]c3ccc(-c4nnc[nH]4)cc23)c1
How it was run: as §1

Chain of UniProt Q8WXD2 (Q8WXD2 whole entry, looked up): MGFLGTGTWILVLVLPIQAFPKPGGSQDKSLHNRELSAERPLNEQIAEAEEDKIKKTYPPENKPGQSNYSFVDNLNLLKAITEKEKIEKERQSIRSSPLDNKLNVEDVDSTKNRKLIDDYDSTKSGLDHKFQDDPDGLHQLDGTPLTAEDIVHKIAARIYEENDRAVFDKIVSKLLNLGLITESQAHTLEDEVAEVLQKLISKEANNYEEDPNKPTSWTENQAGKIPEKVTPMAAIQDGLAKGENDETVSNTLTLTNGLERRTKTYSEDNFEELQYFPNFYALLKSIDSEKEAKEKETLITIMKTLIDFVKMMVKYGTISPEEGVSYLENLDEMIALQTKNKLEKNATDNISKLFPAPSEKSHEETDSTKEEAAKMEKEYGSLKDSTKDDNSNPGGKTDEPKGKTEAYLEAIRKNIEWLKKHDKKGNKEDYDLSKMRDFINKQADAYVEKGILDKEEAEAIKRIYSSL
Chain of UniProt Q9H4A4 (Q9H4A4 whole entry, looked up): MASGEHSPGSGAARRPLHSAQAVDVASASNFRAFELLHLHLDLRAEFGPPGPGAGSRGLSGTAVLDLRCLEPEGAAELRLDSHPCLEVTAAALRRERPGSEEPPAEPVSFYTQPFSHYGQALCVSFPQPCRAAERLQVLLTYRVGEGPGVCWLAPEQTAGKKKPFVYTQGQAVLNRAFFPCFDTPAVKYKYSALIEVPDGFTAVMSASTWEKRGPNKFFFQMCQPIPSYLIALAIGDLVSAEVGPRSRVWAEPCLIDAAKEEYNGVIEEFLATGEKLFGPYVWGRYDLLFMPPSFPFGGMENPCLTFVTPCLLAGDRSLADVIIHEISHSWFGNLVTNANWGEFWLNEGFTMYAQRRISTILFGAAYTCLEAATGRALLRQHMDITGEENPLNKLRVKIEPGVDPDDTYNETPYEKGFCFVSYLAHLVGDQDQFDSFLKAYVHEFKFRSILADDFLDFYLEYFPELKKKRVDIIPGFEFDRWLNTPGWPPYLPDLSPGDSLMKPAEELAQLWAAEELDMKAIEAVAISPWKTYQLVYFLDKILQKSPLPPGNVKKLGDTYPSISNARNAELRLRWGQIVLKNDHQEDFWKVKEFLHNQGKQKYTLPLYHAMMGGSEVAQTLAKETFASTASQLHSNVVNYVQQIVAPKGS
Chain of UniProt O95486 (O95486 whole entry, looked up): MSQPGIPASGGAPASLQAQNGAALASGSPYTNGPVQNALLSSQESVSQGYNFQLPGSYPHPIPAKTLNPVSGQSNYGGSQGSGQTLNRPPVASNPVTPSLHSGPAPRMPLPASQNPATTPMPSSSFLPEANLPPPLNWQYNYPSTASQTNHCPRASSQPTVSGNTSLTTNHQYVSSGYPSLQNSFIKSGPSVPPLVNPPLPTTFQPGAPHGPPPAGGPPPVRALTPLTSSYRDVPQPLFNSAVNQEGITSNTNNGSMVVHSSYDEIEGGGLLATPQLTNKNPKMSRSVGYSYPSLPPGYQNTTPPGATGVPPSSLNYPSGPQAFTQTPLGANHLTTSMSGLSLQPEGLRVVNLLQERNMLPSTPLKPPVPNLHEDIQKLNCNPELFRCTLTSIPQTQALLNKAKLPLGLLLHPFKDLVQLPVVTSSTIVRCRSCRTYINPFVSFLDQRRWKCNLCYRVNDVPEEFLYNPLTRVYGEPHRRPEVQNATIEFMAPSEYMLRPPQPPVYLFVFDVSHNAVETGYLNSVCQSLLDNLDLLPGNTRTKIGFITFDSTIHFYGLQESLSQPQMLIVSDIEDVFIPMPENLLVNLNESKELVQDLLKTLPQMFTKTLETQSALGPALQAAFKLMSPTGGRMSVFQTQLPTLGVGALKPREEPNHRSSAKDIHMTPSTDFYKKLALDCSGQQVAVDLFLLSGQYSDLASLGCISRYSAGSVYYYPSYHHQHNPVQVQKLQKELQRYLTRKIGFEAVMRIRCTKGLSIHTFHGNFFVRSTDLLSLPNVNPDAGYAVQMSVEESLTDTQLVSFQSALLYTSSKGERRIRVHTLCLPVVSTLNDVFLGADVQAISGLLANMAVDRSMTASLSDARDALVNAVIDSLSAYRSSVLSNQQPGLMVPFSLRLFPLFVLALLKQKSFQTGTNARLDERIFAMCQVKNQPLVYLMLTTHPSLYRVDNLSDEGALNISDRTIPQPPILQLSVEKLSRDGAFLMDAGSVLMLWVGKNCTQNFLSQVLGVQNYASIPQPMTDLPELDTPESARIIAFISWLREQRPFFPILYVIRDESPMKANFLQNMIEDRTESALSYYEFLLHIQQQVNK
Chain of UniProt P49756 (P49756 whole entry, looked up): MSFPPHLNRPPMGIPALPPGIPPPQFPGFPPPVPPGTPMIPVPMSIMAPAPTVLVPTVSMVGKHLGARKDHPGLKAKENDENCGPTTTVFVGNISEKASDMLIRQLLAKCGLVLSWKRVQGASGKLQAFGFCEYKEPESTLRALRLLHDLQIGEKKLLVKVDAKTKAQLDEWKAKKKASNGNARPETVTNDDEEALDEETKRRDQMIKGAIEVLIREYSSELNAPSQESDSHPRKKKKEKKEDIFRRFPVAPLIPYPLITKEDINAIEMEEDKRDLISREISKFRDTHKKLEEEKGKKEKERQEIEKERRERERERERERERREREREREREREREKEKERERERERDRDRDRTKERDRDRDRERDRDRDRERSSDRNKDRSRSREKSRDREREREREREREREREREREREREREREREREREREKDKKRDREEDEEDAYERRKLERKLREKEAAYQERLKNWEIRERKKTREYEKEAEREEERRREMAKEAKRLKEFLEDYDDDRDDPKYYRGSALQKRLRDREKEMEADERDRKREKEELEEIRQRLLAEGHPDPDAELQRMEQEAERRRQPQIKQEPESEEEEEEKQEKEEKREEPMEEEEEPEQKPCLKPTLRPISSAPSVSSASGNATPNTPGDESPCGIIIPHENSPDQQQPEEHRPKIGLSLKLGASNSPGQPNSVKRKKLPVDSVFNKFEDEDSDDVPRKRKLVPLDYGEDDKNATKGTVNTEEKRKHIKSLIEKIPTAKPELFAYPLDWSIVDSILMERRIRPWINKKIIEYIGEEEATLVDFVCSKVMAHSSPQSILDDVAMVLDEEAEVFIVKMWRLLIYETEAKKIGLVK
Chain of UniProt Q9BVS4 (Q9BVS4 whole entry, looked up): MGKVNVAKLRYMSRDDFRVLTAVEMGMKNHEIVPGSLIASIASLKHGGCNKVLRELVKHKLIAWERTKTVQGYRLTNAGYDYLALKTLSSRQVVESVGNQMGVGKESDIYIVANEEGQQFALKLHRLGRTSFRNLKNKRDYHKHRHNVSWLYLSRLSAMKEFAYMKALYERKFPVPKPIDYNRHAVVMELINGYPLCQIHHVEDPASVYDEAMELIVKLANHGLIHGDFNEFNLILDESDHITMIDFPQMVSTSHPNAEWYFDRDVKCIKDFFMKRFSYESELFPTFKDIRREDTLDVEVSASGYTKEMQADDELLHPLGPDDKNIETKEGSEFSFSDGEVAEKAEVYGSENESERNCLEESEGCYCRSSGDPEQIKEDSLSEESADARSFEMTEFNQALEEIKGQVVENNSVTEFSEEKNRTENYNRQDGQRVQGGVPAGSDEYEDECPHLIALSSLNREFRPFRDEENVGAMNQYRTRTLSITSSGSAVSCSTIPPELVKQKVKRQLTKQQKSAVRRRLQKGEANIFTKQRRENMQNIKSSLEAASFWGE
Chain of UniProt Q8N122 (Q8N122 whole entry, looked up): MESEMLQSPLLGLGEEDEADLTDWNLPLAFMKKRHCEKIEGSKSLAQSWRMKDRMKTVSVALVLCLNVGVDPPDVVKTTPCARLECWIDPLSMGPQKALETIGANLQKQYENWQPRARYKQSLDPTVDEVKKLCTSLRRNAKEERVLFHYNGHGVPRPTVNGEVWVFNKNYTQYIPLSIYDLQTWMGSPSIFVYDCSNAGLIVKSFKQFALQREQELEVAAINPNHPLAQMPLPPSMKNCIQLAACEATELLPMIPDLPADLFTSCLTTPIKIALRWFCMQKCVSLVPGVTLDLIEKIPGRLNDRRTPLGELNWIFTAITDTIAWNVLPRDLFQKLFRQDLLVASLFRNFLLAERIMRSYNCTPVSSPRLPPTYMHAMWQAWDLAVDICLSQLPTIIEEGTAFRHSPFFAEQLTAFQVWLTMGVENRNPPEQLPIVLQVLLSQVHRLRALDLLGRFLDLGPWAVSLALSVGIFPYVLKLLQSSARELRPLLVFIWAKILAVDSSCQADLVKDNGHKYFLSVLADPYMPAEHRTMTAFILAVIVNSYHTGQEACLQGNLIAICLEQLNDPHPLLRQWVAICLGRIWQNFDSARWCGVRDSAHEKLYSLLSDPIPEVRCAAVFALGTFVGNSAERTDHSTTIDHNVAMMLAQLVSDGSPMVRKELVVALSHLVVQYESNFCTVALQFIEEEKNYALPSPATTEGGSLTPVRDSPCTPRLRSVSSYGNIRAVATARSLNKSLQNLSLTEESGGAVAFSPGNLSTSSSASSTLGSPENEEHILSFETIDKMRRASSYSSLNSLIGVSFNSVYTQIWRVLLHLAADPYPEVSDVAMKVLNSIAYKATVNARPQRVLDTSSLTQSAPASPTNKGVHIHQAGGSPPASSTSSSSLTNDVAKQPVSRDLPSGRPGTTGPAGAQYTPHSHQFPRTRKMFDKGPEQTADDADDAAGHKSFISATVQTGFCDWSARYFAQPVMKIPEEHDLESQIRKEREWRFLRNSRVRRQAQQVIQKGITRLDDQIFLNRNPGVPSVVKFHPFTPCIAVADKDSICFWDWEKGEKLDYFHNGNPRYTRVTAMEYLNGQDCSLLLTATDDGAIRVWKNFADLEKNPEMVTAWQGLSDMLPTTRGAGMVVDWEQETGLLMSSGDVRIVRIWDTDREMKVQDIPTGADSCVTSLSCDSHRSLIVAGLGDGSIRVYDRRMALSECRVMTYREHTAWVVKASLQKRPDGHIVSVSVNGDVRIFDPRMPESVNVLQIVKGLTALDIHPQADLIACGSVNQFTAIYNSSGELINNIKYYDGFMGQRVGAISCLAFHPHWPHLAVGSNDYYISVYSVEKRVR
Chain of UniProt O95059 (O95059 whole entry, looked up): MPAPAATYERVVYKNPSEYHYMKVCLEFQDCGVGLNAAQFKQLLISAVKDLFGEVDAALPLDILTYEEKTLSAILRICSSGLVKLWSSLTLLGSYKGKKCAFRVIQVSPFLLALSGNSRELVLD

Target	log2 fold change (bafetinib)	log2 fold change [1]	log2 fold change (nilotinib)	log2 fold change [2]	log2 fold change (dasatinib)	log2 fold change [3]	log2 fold change [4]	log2 fold change [5]	log2 fold change (tipifarnib)	log2 fold change (mubritinib)	log2 fold change [6]	log2 fold change [7]	log2 fold change [8]	log2 fold change [9]	log2 fold change (entinostat)	log2 fold change (vorinostat)	log2 fold change (citarinostat)	log2 fold change (silmitasertib)	log2 fold change [10]	log2 fold change [11]
RNASEH2A (UniProt O75792)	-0.111	-0.303 (active)	-0.025	0.024	-0.159	-0.047	0.056	0.038	-0.003	0.059	-0.017	-0.06	-0.181	-0.109	0.037	-0.145	0.015	0.014	-0.208	-0.015
RIOK2 (UniProt Q9BVS4)	0.27	0.003	0.094	0.202	0.013	0.231	-0.041	-0.067	-0.003	0.014	-0.008	0.351 (active)	0.04	0.027	-0.041	-0.044	-0.067	0.018	0.086	-0.071
SCPEP1 (UniProt Q9HB40)	-0.499 (active)	-0.013	0.028	-0.006	-0.007	-0.004	0.023	0.034	0.026	0.04	0.036	0.001	-0.314 (active)	0.008	0.023	-0.037	-0.043	0.003	0.024	0.022
SEC24A (UniProt O95486)	-0.018	0.041	-0.126	0.021	-0.121	-0.012	0.008	0.016	-0.005	0.017	-0.015	0	-0.108	-0.016	0.016	0.078	0	0.02	-0.092	-0.013
RPTOR (UniProt Q8N122)	-0.005	0.034	-0.085	-0.103	-0.103	-0.045	-0.107	0.009	-0.062	0.033	-0.026	-0.139	-0.243 (active)	-0.021	0.009	0.007	0.056	0.085	-0.025	-0.008
RBM25 (UniProt P49756)	-0.067	-0.066	-0.012	-0.03	-0.049	-0.129	-0.044	-0.096	0.068	0.049	0	0.007	-0.058	-0.025	0.031	0.067	0.015	0.019	0.005	-0.053
SCG3 (UniProt Q8WXD2)	0.075	-0.027	0.172	-0.098	0.151	-0.032	0.147	-0.037	0.044	-0.01	0.028	-0.051	0.114	0.061	0.009	0.025	-0.015	-0.029	0.018	-0.098
RPA1 (UniProt P27694)	0.029	0.019	-0.051	-0.1	0.077	0.016	-0.004	0.015	-0.074	0.026	-0.189	0.007	-0.049	-0.052	0.06	0.106	0.079	-0.02	-0.046	0.006
RNPEP (UniProt Q9H4A4)	0.003	0.035	-0.004	-0.041	-0.134	0.025	0.012	0.043	-0.116	0.051	-0.001	-0.093	-0.086	-0.027	0.042	0.033	0.018	0.031	-0.017	-0.033
RPP14 (UniProt O95059)	0.045	0	-0.014	0.019	0.063	-0.013	-0.078	-0.054	0.003	-0.084	0.063	-0.006	-0.003	0.138	-0.065	-0.033	0.051	0.06	0.027	-0.107
ROR2 (UniProt Q01974)	0.024	0.052	0.009	-0.105	-0.124	0.063	0.043	-0.041	0.03	0.029	-0.007	-0.01	-0.03	-0.04	0.004	0.003	0.078	-0.027	0.012	-0.151
RAC1 (UniProt P63000)	0.184	-0.017	0.073	0.045	0.007	0.048	0.024	-0.037	0.106	0.026	0.093	0.043	0.018	0.051	0.047	0.084	-0.087	-0.078	0.065	0.146
RBM22 (UniProt Q9NW64)	-0.085	0	-0.019	-0.051	-0.07	0.024	-0.133	-0.071	0.008	-0.048	-0.027	-0.004	0.032	-0.049	-0.008	-0.009	-0.038	0.119	-0.063	-0.043
RBM26 isoform 2 (UniProt Q5T8P6)	-0.003	0.058	-0.088	-0.432	-0.176	0.021	0.12	0.168	-0.033	0.045	-0.001	0.031	-0.135	-0.103	0.141	0.103	0.193	-0.1	-0.05	0.017
RAB3GAP2 (UniProt Q9H2M9)	0.059	0.091	-0.026	-0.088	-0.14	0.006	-0.077	-0.029	-0.046	-0.087	-0.049	-0.067	-0.089	-0.04	0.057	0.106	0.089	0.095	0.099	-0.065
RNF220 (UniProt Q5VTB9)	-0.064	0.008	0.009	-0.058	0.01	0.037	-0.034	0.239 (active)	-0.003	0.002	0.01	-0.019	-0.002	-0.06	-0.037	0.052	0.043	0.025	-0.075	-0.038
